The values below come from PubChem BioAssay AID1986 (Sanford-Burnham Center for Chemical Genomics, 2009).

Structures are written as SMILES. About 890 (0.31%) of roughly 290,000 compounds were called active. The sample holds actives, similar compounds and a random draw of the others, so the mix is not that of the screen. Cut-off read from the data, not from the text of the source: active = inhibition mostly above about 52% (no sharp cut-off); inactive = mostly below about 76%.

The test in a line: inhibitors of HIV fusion peptide binding, primary screen, biochemical, uHTS, fluorescence dequenching (AID 1986). The following applies: cell-free peptide binding, 30 min, stronger effect = higher value.
Where [1] appears, read: measured here: repeat confirmation average inhibition, at 18.6 µM.

Regarding `COc1cc(C(C)=O)ccc1COc1ccc(C(=O)O)cc1OC`, where the note is “at 20 µM”, the inhibition was 2.1% (inactive).

As for `O=C1N=C(N2CCN(c3ccccc3)CC2)S/C1=C\c1ccco1`, the inhibition (at 20 µM) was 0.9% (inactive). The same measure, in the same setting: the same measure for `CCCOC(=O)C1C2C=CC3(CN(c4cccc(Cl)c4)C(=O)C13)O2` (stereo not given): 0.8% (inactive).

For `Cc1ccc(/C=C/C2=Cc3c(sc(NC(=O)CSc4n[nH]c(N)n4)c3C#N)C(C)(C)C2)o1`, the inhibition (at 20 µM) is 149% (inactive).

As for `Cc1cccn2c(=O)c(C=Nc3ccccc3)c(NCCO)nc12`, the inhibition (at 20 µM) is 0.3% (inactive). On to `CCN1C(=O)/C(=C\c2cn(-c3ccccc3)nc2-c2cccnc2)SC1=S`, for which the inhibition (at 20 µM) is 3.5% (inactive). The same measure, in the same setting: the same measure for `COc1ccc(-n2c(C)cc(/C=C3\SC(=S)NC3=O)c2C)cc1`: 32.3% (inactive); for `Cn1nc(C(F)(F)F)cc1-c1ccc(/C=C(\C#N)C(=O)c2cccc(C(F)(F)F)c2)s1`: 55.2% (active); for `COc1cc(/C=C2/C(=N)N3C(=NC2=O)SN=C3S(=O)(=O)C(C)C)ccc1OS(=O)(=O)c1ccccc1`: 71.6% (active). Still for that read-out and setting: the same measure for `CCN(CC)S(=O)(=O)c1ccc(NC(=S)NC(=O)C2CCC2)cc1`: 0.1% (inactive). `Cc1cc(-c2ccccc2)nc(SCc2ccc(C(=O)O)o2)n1`: under “at 20 µM”, the inhibition was 1.6% (inactive). Still for that read-out and setting: the same measure for `Cc1ccccc1CSc1n[nH]c(NS(=O)(=O)c2ccccc2)n1`: -0.6% (inactive); for `Cc1ccc(-c2c(C#N)c(N)n(-c3ccc(C)cc3)c(=O)c2C#N)cc1`: 3.9% (inactive).

As to `CCN(CC)C(=O)Cn1c(C)c(/C=C/c2cc[n+](C)cc2)c2ccccc21`, the inhibition by setting is: (at 20 µM) 115% (active); under setting [1], 54.5%.

Consider `Nc1ccc(Cc2ccc(N)c(O)c2)cc1O`, for which the inhibition (at 20 µM) was 52.4% (active). Same read-out and setting: the same measure for `COCCN(CCOC)Cc1c(O)ccc2c1O/C(=C\c1ccc(C)o1)C2=O`: 27.4% (inactive). On to `COc1ccc(C)cc1-n1nnnc1SCC1CCCO1` (stereo not given), for which the inhibition (at 20 µM) was 1% (inactive). The same measure, in the same setting: with `Cc1ccccc1C(=O)Nc1ccc(S(=O)(=O)Nc2onc(C)c2C)cc1` the figure was 0.8% (inactive); with `CCOC(=O)CC1C(=O)NCCN1c1nc2c(C)cccn2c(=O)c1/C=C1\SC(=S)N(CC(C)C)C1=O` (stereo not given), 117% (active); with `Cc1ccc(NC(=O)COC(=O)c2ccccc2-c2nc3ccccc3s2)c(C)c1`, 1.4% (inactive). Still for that read-out and setting: with `CCc1nnc(NS(=O)(=O)c2ccc(NC(=S)NC(=O)/C=C/c3ccc(OC)cc3)cc2)s1` the figure was 34.6% (inactive); with `Cc1ccc(S(=O)(=O)CCSc2cccc(C(=O)Nc3ccccc3C(=O)O)c2)cc1`, 51.2% (active). Regarding `Nc1c(C(=O)N/N=C/c2cccnc2)oc2nc(-c3ccco3)cc(-c3ccco3)c12`, the inhibition is, setting by setting: (at 20 µM) 99.1% (inactive); under setting [1], 9.2%.

Consider `COc1cc(/C=C2/C(=O)NN(c3ccccc3)C2=O)cc(Br)c1O`, for which the inhibition (at 20 µM) was 34.5% (inactive). Same read-out and setting: the same measure for `COc1ccccc1CC(NC(C)=O)C(=O)NC1CCN(C(=O)Nc2cccc(F)c2)CC1` (stereo not given): -1.2% (inactive); for `O=C1/C(=C/c2cccc(Br)c2)SC(=S)N1/N=C/c1cc([N+](=O)[O-])ccc1O`: 16.7% (inactive); for `COc1cc(/C=C2\C(=O)ON=C2c2ccccc2)cc(Cl)c1O`: 45.2% (inactive). The same measure, in the same setting: the same measure for `COc1cc(N2CCCC2)c(OC)cc1/C=C1/NC(=S)NC1=O`: 121% (active); for `Cc1ccc(C(=O)CC(C(=O)O)n2cncn2)cc1` (stereo not given): 1.7% (inactive); for `CC(=O)N1CCC(=O)Nc2ccc([N+](=O)[O-])cc21`: -0.3% (inactive). For the compound `COc1cc(/C=C2/C(=O)NN(c3ccc(F)cc3)C2=O)cc(Cl)c1O`, the inhibition (at 20 µM) is 39.2% (inactive). Same read-out and setting: with `O=C(O)/C=C/c1cccc(NC(=O)Nc2ccc([N+](=O)[O-])cc2)c1` the figure was 1.6% (inactive). Turning to `CC1=C(C#N)C(=O)NC(=O)/C1=C/c1ccc(-c2ccc(S(N)(=O)=O)cc2)o1`, the inhibition (at 20 µM) was 46.5% (inactive). As to `Cc1ccc(/C=C(\C#N)C(=O)NCC2CCCO2)o1` (stereo not given), the inhibition (at 20 µM) is 0.2% (inactive). Same read-out and setting: the same measure for `O=C(CNC(=O)c1ccccc1F)NC1CC1`: -0.1% (inactive); for `Cc1cc(NC(=O)COC(=O)CCS(=O)(=O)c2ccc(Cl)cc2)no1`: 1.1% (inactive); for `O=C(O)CCn1cc(/C=C\C(=O)c2ccc(Cl)cc2)c(-c2cccc(Br)c2)n1`: 60.3% (active). For the compound `COC(=O)Cn1c(C)c(/C=C/c2cc[n+](C)cc2)c2ccccc21`, under “at 20 µM”, the inhibition is 46.3% (inactive).

As to `CCCCC1=CC2=CC(=O)C(C)(OC(=O)CCc3ccccc3)C(=O)C2=CO1` (stereo not given), under “at 20 µM”, the inhibition was 41.7% (inactive). Still for that read-out and setting: the same measure for `Cc1ccc(N(CC(=O)NCc2ccccc2Cl)S(=O)(=O)c2cccs2)cc1`: 0.6% (inactive). With `CC(C)(C)OC(=O)N1CCC(c2c(C(=O)NC3CC3)cnn2-c2ccc(Cl)cc2)CC1`, the inhibition (at 20 µM) was 3.6% (inactive). The same measure, in the same setting: with `CCc1cccc(NC(=O)CN(C)S(=O)(=O)c2cccs2)c1` the figure was 27.6% (inactive); with `O=C1/C(=C/c2ccncc2)SC(=S)N1N1CCOCC1`, -1.3% (inactive). Consider `O=C1C(=Cc2cccn2-c2ccccc2)C(=O)c2ccccc21`, for which the inhibition was 50.1% (inactive) (at 20 µM) and 28.2% under setting [1]. As to `N#C/C(=C/c1ccc(N2CCOCC2)o1)C(=O)NC1CCCCC1`, for the setting “at 20 µM”, the inhibition was 80.5% (active). Same read-out and setting: with `Cc1ccc(S(=O)(=O)/N=C2/NC(=O)/C(=C/c3ccncc3)S2)cc1` the figure was 0.8% (inactive); with `N#Cc1c(NC(=S)NC(=O)c2ccccc2)sc2c1CCN(CCc1ccccc1)C2`, 138% (inactive); with `O=C(Nc1ccn(Cc2ccccc2F)n1)c1ccc(COc2ccc(Br)cc2)cc1`, -0.1% (inactive). Same read-out and setting: the same measure for `Cc1cc(/C=N/NC(N)=S)c(O)c(/C=N/NC(N)=S)c1`: 88.3% (active); for `CC1CCC2(CC1)NC(=O)N(Cc1cc(=O)n3ccsc3n1)C2=O` (stereo not given): -0.3% (inactive).

For `Cn1cc(/C=C2\SC(=S)N(NC(=O)c3ccccc3)C2=O)c2ccccc21`, the inhibition by setting is: (at 20 µM) 122% (inactive); under setting [1], 17.7%. Take `C[C@H](NC(=O)C1CCN(S(=O)(=O)c2ccccc2)CC1)C(=O)NCc1cccc(Cl)c1`: the inhibition (at 20 µM) was -1.4% (inactive). `CCCn1c(=O)c2ccccc2n2c(SCN3C(=O)c4ccccc4C3=O)nnc12`: the inhibition (at 20 µM) is 0.3% (inactive). For `O=C(NNC(=O)c1ccc([N+](=O)[O-])cc1)c1ccc(Br)cc1`, the inhibition (at 20 µM) was 2% (inactive). Turning to `CNC(=S)N1CCN(S(=O)(=O)c2ccc3ccccc3c2)CC1`, the inhibition (at 20 µM) is -0.9% (inactive).

On to `Clc1ccccc1OCCn1nnc2ccccc21`, for which the inhibition (at 20 µM) is -2% (inactive). Same read-out and setting: the same measure for `COc1ccc(CC(=O)Nc2cc(C)c3c(=O)oc4ccccc4c3n2)cc1`: -0.2% (inactive).

`CC(C)(C)c1ccc(OC(=O)N2CCOCC2)cc1`: under “at 20 µM”, the inhibition is 1.1% (inactive). Same read-out and setting: the same measure for `Cc1ccccc1NC(=O)Cn1c(=O)sc2ccccc21`: -1.5% (inactive). With `CCCNC(=O)NC(=O)CSc1nnc(C)n1N`, the inhibition (at 20 µM) was 1.6% (inactive).

For `Cc1ccc(C)c(N2CCN(C(=O)CCCn3c(=S)[nH]c4cc5c(cc4c3=O)OCO5)CC2)c1`, under “at 20 µM”, the inhibition was -4.3% (inactive). Still for that read-out and setting: the same measure for `CCCNC(=O)Cn1c(=O)/c(=C\c2ccc(-c3ccc([N+](=O)[O-])cc3)o2)s/c1=C\C(=O)C(C)(C)C`: 145% (inactive). For the compound `CC1=C(C(=O)OCC2CCCO2)C(c2coc3ccc(Cl)cc3c2=O)C2=C(CCCC2=O)N1` (stereo not given), where the note is “at 20 µM”, the inhibition is -0.8% (inactive). Turning to `Cc1cc(C)c(/C=N/n2c(C)cc(C)c(C#N)c2=O)c(C)c1`, the inhibition (at 20 µM) is -2.5% (inactive). On the same count and under the same terms, the same measure for `O=C(Nc1nccs1)c1cc(S(=O)(=O)N2CCCCC2)ccc1Cl`: -1.5% (inactive); for `CC1=NN(c2ccc(C)cc2)C(=O)/C1=C/c1ccc(-c2cc([N+](=O)[O-])ccc2O)o1`: 45.2% (inactive). Same read-out and setting: the same measure for `COC(=O)/C(N=Nc1c(C)n(C)n(-c2ccccc2)c1=O)=C(\C)O`: 2.8% (inactive).

With `Cc1ccc2nc(/C(C#N)=C/c3ccc(-c4ccccc4C(=O)O)o3)[nH]c2c1`, the inhibition (at 20 µM) is 94.3% (active) and the inhibition under setting [1] stood at 63.8%. Take `CC(=O)Oc1ccc2c(c1)O/C(=C\c1ccncc1)C2=O`: the inhibition (at 20 µM) was 106% (active) and the inhibition under setting [1] was 53%. For `O=S(=O)(c1ccc(C2CCCCC2)cc1)N1CCCC1`, where the note is “at 20 µM”, the inhibition was -0.2% (inactive). The same measure, in the same setting: the same measure for `O=C(N/N=C\c1ccc2c(c1)OCO2)c1ccc(Cn2cc(Br)c([N+](=O)[O-])n2)o1`: -2.8% (inactive); for `Nc1c(C(=O)OCC2CCCO2)c2nc3ccccc3nc2n1-c1ccc2c(c1)OCCO2` (stereo not given): 0.3% (inactive).

Consider `Cc1ccccc1N=Cc1cccc(O)c1O`, for which the inhibition (at 20 µM) is 64.9% (active). With `CCOC(=O)c1oc2ccccc2c1NC(=O)C1CCCCC1`, for the setting “at 20 µM”, the inhibition was 2.3% (inactive).

Take `Cc1c(Cl)cccc1NC(=O)N1CCCC1`: the inhibition (at 20 µM) was 0.6% (inactive). As to `COc1cc(/C=C2\SC(=Nc3ccccc3)N(Cc3ccco3)C2=O)ccc1OC(C)C(=O)O` (stereo not given), where the note is “at 20 µM”, the inhibition was 34.6% (inactive). For the compound `CCSC1=NSC2=NC(=O)/C(=C\c3coc4ccccc4c3=O)C(=N)N12`, the inhibition (at 20 µM) was 89.7% (active).

With `COC(=O)c1cc(C(=O)c2ccccc2)n2c(=O)/c(=C\N(C)C)sc12`, the inhibition (at 20 µM) is 2.2% (inactive).

As for `COc1ccc(-c2cc(C(=O)Nc3ccc(S(=O)(=O)Nc4onc(C)c4C)cc3)c3ccccc3n2)cc1`, the inhibition runs as follows: (at 20 µM) 64.1% (inactive); under setting [1], 40.8%. Take `O=C(O)c1c2c(nc3ccccc13)/C(=C/c1ccc(O)cc1)CCC2`: under “at 20 µM”, the inhibition is 6.1% (inactive). Still for that read-out and setting: the same measure for `Cc1ccc(CN2CCC(n3nccc3NC(=O)C3CCOC3)CC2)cc1C` (stereo not given): -0.8% (inactive).

Turning to `Cc1nc2c(C(=O)NCc3ccccc3Cl)c[nH]n2c(=O)c1Cl`, the inhibition (at 20 µM) is 49.3% (inactive).

Consider `O=C(O)c1ccc(COc2ccccc2/C=C2\NC(=O)N(Cc3ccc(F)cc3)C2=O)cc1`, for which the inhibition (at 20 µM) is 37.2% (inactive).

In the case of `CCOc1cc(/C=C2\C(=N)N3N=C(S(=O)(=O)CC)SC3=NC2=O)ccc1OC(=O)c1ccco1`, where the note is “at 20 µM”, the inhibition was 60.6% (active).

In the case of `O=C(Nc1ccccc1)c1ccc(NCCc2ccccc2)c([N+](=O)[O-])c1`, the inhibition (at 20 µM) was 147% (inactive). The same measure, in the same setting: with `Cc1c(C(=O)N2CCC(C)CC2)cccc1[N+](=O)[O-]` the figure was -0.4% (inactive). As for `COc1ccccc1/C=C/C=C1\Oc2c(ccc(O)c2CN(C)C)C1=O`, the inhibition (at 20 µM) was 146% (inactive). As for `Oc1c(Br)cc(Br)cc1/C=N/n1c(-c2ccccc2)n[nH]c1=S`, the inhibition (at 20 µM) was 20.3% (inactive). The same measure, in the same setting: the same measure for `CCCn1cnc2scc(-c3ccc(C)cc3)c2c1=O`: -1.9% (inactive); for `COc1ccc2nc(N/C(N)=N/C(=S)Nc3cccc(C)c3)nc(C)c2c1`: 1.7% (inactive); for `COc1ccc2c3c(cccc13)OC2=O`: -1.2% (inactive).

As for `CCOC(=O)/C(=C/C1=CC(=C/N(C)C)/C(=O)O1)C(C)=O`, the inhibition by setting is: (at 20 µM) 59.4% (active); under setting [1], 65.4%.

On to `CSC1=NSC2=NC(=O)/C(=C\c3cccs3)C(=N)N12`, for which the inhibition (at 20 µM) is 45.4% (inactive). As for `Cc1cc(C)n2cc(CSc3nncn3C)nc2n1`, the inhibition (at 20 µM) is -1.3% (inactive). Take `Cc1ccc(/C=C2/NC(=O)N(Cc3ccccc3F)C2=O)s1`: the inhibition is, setting by setting: (at 20 µM) 64% (active); under setting [1], 72.6%.

Turning to `CC1(C)OC(=O)C(=Cc2ccc(-c3ccc(Cl)c(C(=O)O)c3)o2)C(=O)O1`, the inhibition (at 20 µM) is 36.9% (inactive).

The term inhibition denotes the change of the read-out against control, counted positive when it falls.
